Only some compounds are listed: those with a hit (about 32% of all), similar ones and a draw of the others.
PostGolgi yeast: growth inhibition of a yeast mutant, post-Golgi transport screen. post-Golgi transport phenotypic cell assay. actives 0.9% (n = 98,000). inhibition, % at 10 µM. AID 739;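 note: yeast cells grown in 1536-well plates; yeast grown about 18 h at 30C before absorbance read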
CYP2C19 activ: cytochrome P450 2C19 (human) activation | 96,000 tested, under 10 active | activation factor at 5 µM | recombinant CYP2C19, luciferin-H EGE luminescence; hits give high values; 0 = fully inhibited enzyme, 1 = untreated enzyme | P33261;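 active = activation factor of at least 2 at 5 µM in the primary screen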;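 note: 0 = wells with 2.5 mM tranylcypromine and 1 = vehicle-only wells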
Target sequence (P33261 whole entry, looked up): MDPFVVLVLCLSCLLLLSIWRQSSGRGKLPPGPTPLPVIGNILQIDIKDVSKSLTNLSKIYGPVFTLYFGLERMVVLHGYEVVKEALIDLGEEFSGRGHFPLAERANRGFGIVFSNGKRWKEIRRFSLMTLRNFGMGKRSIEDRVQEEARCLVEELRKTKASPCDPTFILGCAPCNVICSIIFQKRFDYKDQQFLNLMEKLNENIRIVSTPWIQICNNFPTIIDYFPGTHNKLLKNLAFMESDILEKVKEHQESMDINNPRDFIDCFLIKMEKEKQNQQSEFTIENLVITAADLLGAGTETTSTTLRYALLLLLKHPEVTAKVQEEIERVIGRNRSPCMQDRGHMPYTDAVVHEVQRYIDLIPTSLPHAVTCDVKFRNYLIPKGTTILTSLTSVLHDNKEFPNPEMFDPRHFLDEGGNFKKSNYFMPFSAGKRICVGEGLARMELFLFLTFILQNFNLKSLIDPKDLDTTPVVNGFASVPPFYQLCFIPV
CYP2C9 inhib: blocks human cytochrome P450 2C9. P11712. CYP2C9 Supersomes, luciferin-H conversion, luminescence. AID 777. actives 20% (n = 96,000). inhibition, % at 5 µM;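 active = blocking of liver enzyme CYP2C9 beyond about 50% at 5 µM, limit read from the data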
PostGolgi ctrl: yeast control strain growth, post-Golgi counter-screen. efflux-deficient yeast background strain, growth absorbance A615, 16 h. inhibition, % at 10 µM. actives 5% (n = 98,000). AID 738
CYP2C19 inh: blocks human cytochrome P450 2C19 | CYP2C19 Supersomes, luciferin-H EGE luminescence, 30 min | inhibition, % at 5 µM | actives 21% (n = 96,000) | AID 778;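 active = CYP2C19 inhibition above a set limit at 5 µM in the primary screen, cut at about 50% in these data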;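 note: plate controls were negative control wells for no effect and 2.5 mM tranylcypromine positive control for full effect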
CYP2C9 act: CYP2C9 (human) activation | P11712 | recombinant CYP2C9, luciferin-H conversion, luminescence; hits give high values; factor 1 = untreated enzyme, 0 = blocked | activation factor at 5 µM | actives 1.4% (n = 96,000);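 active = activation factor of 2 or more for CYP2C9 at a 5 µM dose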;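 note: 0 = sulfaphenazole-blocked wells and 1 = vehicle-only wells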
Numbers without * were called inactive; nt = not tested or not shown. Cut-off read from the data, not from the text of the source, unless noted: active = inhibition above about 30%; inactive = the rest.

SMILES	PostGolgi yeast	CYP2C19 activ	CYP2C9 inhib	PostGolgi ctrl	CYP2C19 inh	CYP2C9 act
COc1cc2nc(SCc3c(C)noc3C)n(CCC3=CCCCC3)c(=O)c2cc1OC	22	0.7	74*	9	33	0.3
CN(c1ccc(C(=O)NCC2CCCO2)cc1)S(C)(=O)=O (stereo not given)	2	1	-1	0	-1	1
Cc1ccc(C(=O)Nc2sc3c(c2C(=O)NCc2ccco2)CCCC3)cc1	2	0.9	65*	0	8	0.3
COc1ccc(Cl)cc1NC(=O)c1ccoc1C	-1	0.9	-165	1	15	2.6*
CC(C)(C)OC(=O)NC(CCNC=C1C(=O)OC(C)(C)OC1=O)C(=O)O (stereo not given)	0	1.1	15	-7	-12	0.8
CCc1nc(C)c(C#N)c2cc(OC)c(OC)cc12	-1	1.2	-3	3	-17	1
Cc1oc(-c2ccccc2)cc1C(=O)Nc1cccc2ccccc12	-8	0.9	-88	30*	11	1.9
CC(NS(=O)(=O)c1ccc(CCC(=O)N2CCN(C)CC2)cc1)c1ccccc1 (stereo not given)	4	0.6	14	2	41	0.9
COc1ccc(-c2ccc(SCC(=O)N3CCCC3)nn2)cc1OC	-6	1.1	-6	8	-6	1.1
Cc1ccc(CN(C(=O)c2cc3ccccc3oc2=O)C2CCS(=O)(=O)C2)cc1 (stereo not given)	-1	0.9	29	1	8	0.7
CCCCOC(=O)c1ccc(NC(=O)CSc2nncn2C)cc1	-1	0.5	27	11	46	0.7
CCc1nc(SCC(=O)N2CCN(C(=O)c3ccco3)CC2)c2c3c(sc2n1)CCCC3	12	0.9	59*	7	11	0.4
CC1CCCCN1c1nnc(NC(=O)Cn2c(=O)oc3ccccc32)s1 (stereo not given)	-3	1.1	57*	6	-7	0.4
O=C(CN1CCC(C(O)(c2ccccc2)c2ccccc2)CC1)Nc1ccccc1	15	0.9	78*	-3	9	0.2
COc1ccc(N2CCN(C(=O)CCNS(=O)(=O)c3cccs3)CC2)cc1	9	1.1	12	2	-6	0.9
CCOC(=O)Cn1c(CCC(=O)O)ccc1-c1ccc(F)cc1	7	nt	nt	0	nt	nt
O=C(NCCCN1CCN(CCCNC(=O)c2ccccc2F)CC1)c1ccccc1F	3	1.1	-31	16	-14	1.3
c1cn(CCCNc2ncnc3sc4c(c23)CCC4)cn1	15	0	97*	4	100*	0
CCOC(=O)c1cn2nc(-c3ccc(OCC)cc3)cc2nc1C1CCN(C(=O)OC(C)(C)C)CC1	22	0.8	46	3	18	0.5
CC(C)Cn1nc(NC(=O)C(C)(C)C)c2cc3ccccc3nc21	-4	0.6	52*	5	36	0.5
O=C(CCN1C(=O)c2ccccc2C1=O)Nc1sc2c(c1C(=O)NCc1ccco1)CCCC2	16	0.2	92*	-2	76*	0.1
CCC(C)NC(=O)CSc1nc2ccsc2c(=O)n1-c1ccc(OC)cc1 (stereo not given)	-2	1	7	0	3	0.9
Cc1ccc(C(=O)N/C(=C/c2ccc(-c3cc(C(F)(F)F)ccc3Cl)o2)C(=O)NCc2cccnc2)cc1	-3	0.6	58*	19	39	0.4
O=C(CN1C(=O)CSc2ccccc21)NC1CCCC1	0	0.8	-127	9	15	2.3*
Cc1ccccc1-n1c(-c2ccncc2)n[nH]c1=S	nt	0.5	29	nt	54*	0.7
SMILES	PostGolgi yeast	CYP2C19 activ	CYP2C9 inhib	PostGolgi ctrl	CYP2C19 inh	CYP2C9 act
CCc1cc(-c2n[nH]c(=S)n2N)n(C)n1	-8	1	7	23	5	0.9
COc1ccc(OC)c(NC(=O)Cn2cccc2)c1	-6	0.7	30	-4	28	0.7
COc1cccc(OC)c1C(=O)N1CCN(Cc2ccc3c(c2)OCO3)CC1	-5	0.4	61*	-2	57*	0.4
COCCCn1c2nc3ccccc3nc2c2c(=O)n(-c3ccccc3OC)c(C)nc21	4	nt	nt	10	nt	nt
Cc1cc(C)nc(/N=C2\NC(=O)CC3C(=O)NCCN23)n1 (stereo not given)	7	nt	nt	5	nt	nt
CCOC(=O)Cn1nnnc1CN(Cc1cccs1)Cc1cc2cc(C)cc(C)c2[nH]c1=O	0	0.4	-30	11	63*	1.3
Cc1cc(C)nc(NS(=O)(=O)c2ccc(NC(=O)c3ccc4c(c3)OCO4)cc2)n1	13	0.9	52*	11	9	0.5
O=C(NC1CCCCC1)c1cccs1	10	1	4	9	-2	1
O=C(Nc1ccccc1)c1cccc(S(=O)(=O)N2CCCCC2)c1	-2	0.4	48	10	58*	0.5
CCCCC1=NN2C(=N)CC(=O)N=C2S1	-7	0.9	12	-5	9	0.9
Cc1cc(C)c2c(-n3cccc3)c(C(=O)NNS(=O)(=O)c3ccccc3)sc2n1	2	0.7	96*	22	33	0
CC(C)NC(=O)c1nc2ccccc2s1	-2	0.7	9	1	25	0.9
COc1ccc(C(C)C)cc1S(=O)(=O)Nc1ccccn1	-2	0.9	1	11	14	1
COC(=O)N1CC(C)N(C(=O)OC)CC1C (stereo not given)	16	0.9	4	6	13	1
Cc1noc(C)c1CSc1nc2ccccc2nc1NS(=O)(=O)c1ccc(Cl)cc1	7	1	87*	-1	4	0.1
Cc1ccc(S(=O)(=O)NC2(C(F)(F)F)C(=O)Nc3c2c(=O)n(C)c(=O)n3C)cc1 (stereo not given)	-1	0.9	8	2	6	0.9
COCc1nnc(SCC(=O)Nc2cccc(Cl)c2C)n1-c1ccccc1	2	0.2	18	6	84*	0.8
Oc1ccccc1-c1cc(-c2ccccc2)no1	3	1	16	43*	1	0.8
CC(Oc1ccccc1)C(=O)NCc1cccnc1 (stereo not given)	3	0.8	-1	-1	16	1
CCOC(=O)c1ccc(NC(=O)C2CCCN(S(=O)(=O)c3cnc[nH]3)C2)cc1 (stereo not given)	3	0.1	96*	7	92*	0
O=C(C1CCCN(S(=O)(=O)c2cccnc2)C1)N1CCN(c2ccccn2)CC1 (stereo not given)	0	0.9	63*	12	9	0.4
CSCC[C@H](NC(=O)OC(C)(C)C)c1nnc(SCc2ccccc2)o1	5	0.2	60*	0	79*	0.4
O=C1CC(c2ccco2)Cc2nc(Nc3nc(-c4ccccc4)c4ccccc4n3)ncc21 (stereo not given)	2	0.4	68*	9	59*	0.3
CC1(C)Cc2c(C#N)c(N3CCN(C(=O)c4ccco4)CC3)nc(Cc3ccccc3)c2CO1	3	0.3	95*	17	73*	0

Assay outcomes (PubChem BioAssay)
